According to paper PMC13494018:
Values without a mark were called inactive. How the calls were made is not given here.

B1: design_621_7e0052dc-ae49-49a0-b99f-9f3ee649cc2f_162_dldesign_0_cycle1_af2pred (protein)
chain: MGELFAALIEAMRLASEAARLAKAGEKEEAKEKLEKALKLVGEVAKATGTTAIYDETAKKAEASSLEEAARAVMSGAAKIISEAAKKA
B2: design_621_7e0052dc-ae49-49a0-b99f-9f3ee649cc2f_375_dldesign_0_cycle1_af2pred (protein)
chain: SQAAQIALNAAKSLAENIKKYAEVMSEEEAKGAIELLYDLAKYAKKEDPELGKKAEKIAEEAKKYVEKVFKEKKEEEEK
B3: design_621_7e0052dc-ae49-49a0-b99f-9f3ee649cc2f_1478_dldesign_0_cycle1_af2pred (protein)
chain: AQALLDGVKRSSELAKEAEKYDPEAGKKILEVRTKGSAEASAVAVAGGTDAAVAAIAEKAAEEAKKLYEEAKKRAEERERE
B4: design_621_7e0052dc-ae49-49a0-b99f-9f3ee649cc2f_1261_dldesign_0_cycle1_af2pred (protein)
chain: AADSVALGQANAEAMLAVADPSQLPAAAAAIAAASPAVAERARRIGLRLAEAAGADVAAFRAAYDAAVAAAKA
B5: design_620_fbd04095-bef7-46a9-992d-f2cb8915922f_2334_dldesign_0_cycle1_af2pred (protein)
chain: LTEEEQKELIIDTIKGLAESAKQFAKASGDPELAKQAEKVAELAKKAIEVTKKGTLEDGVKALSEVSKATMEVAKAA
B6: design_621_7e0052dc-ae49-49a0-b99f-9f3ee649cc2f_896_dldesign_0_cycle1_af2pred (protein)
chain: SAAAAAAAAAKAVAAKTAEALVKQAEALIKEAEKSTKEEGLKLRKAAAENYKLAGTLYEQAGDTATAKKLKEEGEKVEKEAEEKA
B7: design_621_7e0052dc-ae49-49a0-b99f-9f3ee649cc2f_1226_dldesign_0_cycle1_af2pred (protein)
chain: MEAEEYLEKAKEAAEKAKEAAAKGDLAAANAYLGKAIEYAAKAQEVGTPEIAEKANAELARAVKAVQAVAAKVAAA
B8: design_621_7e0052dc-ae49-49a0-b99f-9f3ee649cc2f_147_dldesign_0_cycle1_af2pred (protein)
chain: MEAAAEIALKTAKAMTKSAVAAAEAGNLEDARQIAETAKEILEATAKKVSPELAKKLKEAAKKATAEAEAAVKAAAARLAA
B9: design_621_7e0052dc-ae49-49a0-b99f-9f3ee649cc2f_407_dldesign_0_cycle1_af2pred (protein)
chain: SEAQRLYDAAKTWADIANAAIQQAAADPSTAAVAVAAAKAAVASAKRLAEKAEKLAAKKPEYAPLAKDAKAAVAAAAAAAKAAAA
B10: design_621_7e0052dc-ae49-49a0-b99f-9f3ee649cc2f_501_dldesign_0_cycle1_af2pred (protein)
chain: GAEQVAFQTIVAGARHAARLENEEAAKEIAKVYADIAANLSKETQQKVLEAAKKIAKETEAGKKNGEIVVKELEKALEA
B11: design_621_7e0052dc-ae49-49a0-b99f-9f3ee649cc2f_1427_dldesign_0_cycle1_af2pred (protein)
chain: AAAAAEAAALAQINALTATAVAAAKDPATQPVANAALGQASALAIAQHKVDPAAGAKASQALAAGVEATAAARAAAKAAAAAAAA
B12: design_620_fbd04095-bef7-46a9-992d-f2cb8915922f_2282_dldesign_0_cycle1_af2pred (protein)
chain: AAAEGQALVKQATAYAEEALRLAREGGDPEEVAAKLNLAATYAIKAMNLPATQAQGAKVMDYLGEVAREVAAIRAARAAA
B13: design_620_fbd04095-bef7-46a9-992d-f2cb8915922f_2241_dldesign_0_cycle1_af2pred (protein)
chain: AEKVRELADQMVAIAREAAEKGLSPAEIGAANGQVVDLLEEAYRLAKESGASQEVLDYLNAKNAEANRLLLAAQRA
B14: design_621_7e0052dc-ae49-49a0-b99f-9f3ee649cc2f_741_dldesign_0_cycle1_af2pred (protein)
chain: MEELKKAAEAAEKLAEVTLAIAKQADPKLAEKAKKLKEEVKKVYEEGKKDPSTAKEKLKELEKLSKEITELAAEASKLAVAKAA
B15: design_621_7e0052dc-ae49-49a0-b99f-9f3ee649cc2f_591_dldesign_0_cycle1_af2pred (protein)
chain: GEEEEKKKEVIEKRQEVLKLLAEAVRVGMEADPELASKAASESLELIAKADKYLKEGKYEEALAELEKAKEYVEKMLKEAKALLAAKL
B16: design_620_fbd04095-bef7-46a9-992d-f2cb8915922f_2277_dldesign_0_cycle1_af2pred (protein)
chain: GAAAERAALRDAALAEVDALLAAGAAAAAAAASPVAALLDAHRAAAEVIARLRERDPAAGEEVAAEAQARFSALLRQASASVVA
B17: design_621_7e0052dc-ae49-49a0-b99f-9f3ee649cc2f_624_dldesign_0_cycle1_af2pred (protein)
chain: AEAAKKKVEELLAKAKEEAKKALEDPANIEKYRAEMSKLIAEANRIGIASTPEVNTLAGSGIEEVLKLLDEAVKKAK
B18: design_621_7e0052dc-ae49-49a0-b99f-9f3ee649cc2f_452_dldesign_0_cycle1_af2pred (protein)
chain: EEDERRAEELRRRAEEMLEAAKRAASLPPAERARLLGEAARVVEEARELAERDPRYRPVYDLAVAAFNALATAVGRALAAAA
B19: design_620_fbd04095-bef7-46a9-992d-f2cb8915922f_2436_dldesign_0_cycle1_af2pred (protein)
chain: EAAKEAEKAYKEAKEAAAAALAAADAAADKVPATAVDVLKRTVTANLKQAEKALKAGDAKAVKAQKKQLELLKEGAAAAA
B20: design_621_7e0052dc-ae49-49a0-b99f-9f3ee649cc2f_1174_dldesign_0_cycle1_af2pred (protein)
chain: AEKDEIVEKLLRAAGTATYVAYAFKDDAATKAKATATNQKAREAIQLLGTDFSPEAVALAKEAIEDAEKLKAELEAAQA
B21: design_620_fbd04095-bef7-46a9-992d-f2cb8915922f_2199_dldesign_0_cycle1_af2pred (protein)
chain: AEAAAQAARASVAAARAAVKDARRIAENAKTPEQLESAKKVLEVARALAEDAERNAKAAGDEELVKLAEEARKEAEEAEKKVREKAEE
B22: design_621_7e0052dc-ae49-49a0-b99f-9f3ee649cc2f_590_dldesign_0_cycle1_af2pred (protein)
chain: SERKESVDAGVKAAADIGKYQAKEIAKEDPEKGAAYLKEVEETYEKALASSPEEAFALTNAAFRANAKLAAAAAAKKAAAA
B23: design_620_fbd04095-bef7-46a9-992d-f2cb8915922f_1950_dldesign_0_cycle1_af2pred (protein)
chain: GVAETLKRNLEAAERILKEGEELFETDPAAGAAKFKSAELLATGVVATAEADPSVPEEILKRAKELAKRAKEALEEAEKKVEELKA
B24: design_621_7e0052dc-ae49-49a0-b99f-9f3ee649cc2f_216_dldesign_0_cycle1_af2pred (protein)
chain: RMAEVAERIRRTAEEVREGDAETAVRLAAEVLELARREGNEASAHLAANALRAARAGDVERAVVYLEAAAEITALS
B25: design_620_fbd04095-bef7-46a9-992d-f2cb8915922f_2412_dldesign_0_cycle1_af2pred (protein)
chain: ADGSRLTEAFRVAAEARRVGEEAGKLLGEEALEEAERAAAELRRLLAAAMRAMAAGTGADEAVNAALDAARAALAEFEERLKEAR
B26: design_621_7e0052dc-ae49-49a0-b99f-9f3ee649cc2f_290_dldesign_0_cycle1_af2pred (protein)
chain: AAAALERAARIALAAAKAMLRTAEATGNAAAAAVAADLAAYAAATARAAGPALAPLAAEAEAVEARARALAA
B27: design_620_fbd04095-bef7-46a9-992d-f2cb8915922f_1927_dldesign_0_cycle1_af2pred (protein)
chain: AAAQAALEKMKALAEQALAEIKALSQKDQASIDQGIAVLSRTVTELMTAANQYPEVAAQYAQLAVDLLEQSSKYIRAGRARVAAKEAA
B28: design_621_7e0052dc-ae49-49a0-b99f-9f3ee649cc2f_1041_dldesign_0_cycle1_af2pred (protein)
chain: DPAAVAAAEDMWAIAQQTWAAFTANAATITPAQARQYAAVFATAAVAMEDAARRVSPELAVGYRARAAEMRARAAAARAAAAA
B29: design_621_7e0052dc-ae49-49a0-b99f-9f3ee649cc2f_282_dldesign_0_cycle1_af2pred (protein)
chain: ARAKIVEAAKKAAKEAEAATTRGEVLVALAKAAAVFNRVGDAAGAARVSAAIVQATQLDAAEAKKLAVEVLTAIAEEAA
B30: design_621_7e0052dc-ae49-49a0-b99f-9f3ee649cc2f_687_dldesign_0_cycle1_af2pred (protein)
chain: ALEEALERLKKQAEEAEKAGDKEAAKLAKKGAEQMEKAKTDPVAAMQALLAAAAEADKLAPKVGKVANRVAIEAIRGANAIFRAAQ
B31: design_621_7e0052dc-ae49-49a0-b99f-9f3ee649cc2f_1278_dldesign_0_cycle1_af2pred (protein)
chain: AANAAEQAARLGKALASAAKNAIEAGNLESARKIAEVAVAAGEEAAELAVKYLEAEDPEAGKIFRELVEEEKARRAAEAA
B32: design_621_7e0052dc-ae49-49a0-b99f-9f3ee649cc2f_1011_dldesign_0_cycle1_af2pred (protein)
chain: DLEKKAKEHLEKAKKLAEKAAASNAAEASVYLSQAIEEASKAVELAKKAGPELYKKYSEEATKLVQRASKAVMAKAQAAA
B33: design_620_fbd04095-bef7-46a9-992d-f2cb8915922f_1968_dldesign_0_cycle1_af2pred (protein)
chain: DAAVQAAVAAGQAAAERARETGERAREAGDEETAARLEALAQSVDILADGAAATKDAHAAATLQTLVRQAEREVEEAERRLEA
B34: design_620_fbd04095-bef7-46a9-992d-f2cb8915922f_2025_dldesign_0_cycle1_af2pred (protein)
chain: GLAEVLRASGLALEAYELAEKLAKENPEEGRKAFQEAARLSLRAAARALAIARAFPEIAEFALRLAQRLVELAAEAAEKARELEA
B35: design_621_7e0052dc-ae49-49a0-b99f-9f3ee649cc2f_121_dldesign_0_cycle1_af2pred (protein)
chain: EEAERKARTAELLKEAIHLGFRGIAVGPEYIKEGAKKLEEAAKLLPEKKPLLEKMAELAKKAAESTPTEALQLTLEMIEIAKEVVE
B36: design_621_7e0052dc-ae49-49a0-b99f-9f3ee649cc2f_606_dldesign_0_cycle1_af2pred (protein)
chain: DVAEVLVRTAQAVARQAQAAAALSPEEALAVAQANQQTVAVLLAAAKAAGSAEAVAAAQQAQATVAAVIAAAQARLAA
B37: design_621_7e0052dc-ae49-49a0-b99f-9f3ee649cc2f_505_dldesign_0_cycle1_af2pred (protein)
chain: AAAAAARAAALAVRDKYAAKAKEYAAEAEKYAPTDARVKELLDQGKAEAAKGDAALAAGDYAAAEGYYALAYAYYSAALNRALA
B38: design_621_7e0052dc-ae49-49a0-b99f-9f3ee649cc2f_449_dldesign_0_cycle1_af2pred (protein)
chain: SSNVEKAKELARNLTESAALDPASGALAGRALLAAARNAAAALTPEQSAALAAELRAAVAANQPADPEARALFEQAAAVLAA

What follows are binders tested against CD276, Q5ZPR3.
CD276, Q5ZPR3, sequence (Q5ZPR3 whole entry): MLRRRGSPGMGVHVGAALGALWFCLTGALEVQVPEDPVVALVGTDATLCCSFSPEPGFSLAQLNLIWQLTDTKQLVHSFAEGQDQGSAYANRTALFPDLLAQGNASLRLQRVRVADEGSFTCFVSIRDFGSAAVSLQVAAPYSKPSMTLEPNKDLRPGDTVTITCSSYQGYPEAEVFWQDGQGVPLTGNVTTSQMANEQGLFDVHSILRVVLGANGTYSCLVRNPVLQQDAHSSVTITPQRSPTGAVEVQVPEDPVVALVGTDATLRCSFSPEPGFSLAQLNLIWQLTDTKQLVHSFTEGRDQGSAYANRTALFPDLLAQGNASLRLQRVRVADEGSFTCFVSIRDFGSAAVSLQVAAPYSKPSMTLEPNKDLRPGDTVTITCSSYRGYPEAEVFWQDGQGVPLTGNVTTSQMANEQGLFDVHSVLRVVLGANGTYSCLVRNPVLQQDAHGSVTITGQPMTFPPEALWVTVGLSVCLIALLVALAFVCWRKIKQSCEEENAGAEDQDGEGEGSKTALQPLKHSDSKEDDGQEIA

Row | Binder | binding in a display sort
1 | B1 | not found
2 | B2 | not found
3 | B3 | not found
4 | B4 | not found
5 | B5 | not found
6 | B6 | not found
7 | B7 | not found
8 | B8 | not found
9 | B9 | not found
10 | B10 | not found
11 | B11 | not found
12 | B12 | not found
13 | B13 | not found
14 | B14 | not found
15 | B15 | not found
16 | B16 | not found
17 | B17 | not found
18 | B18 | not found
19 | B19 | not found

Row | Binder | binding in a display sort
20 | B20 | not found
21 | B21 | not found
22 | B22 | not found
23 | B23 | not found
24 | B24 | not found
25 | B25 | not found
26 | B26 | not found
27 | B27 | not found
28 | B28 | not found
29 | B29 | not found
30 | B30 | not found
31 | B31 | not found
32 | B32 | not found
33 | B33 | not found
34 | B34 | not found
35 | B35 | not found
36 | B36 | binds (active)
37 | B37 | not found
38 | B38 | not found
